Compounds without any hit were thinned out: in the full panel of roughly 83,000, 20% have a hit.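 Percent growth is the endpoint: 0 to 100 indicates growth inhibition (40 means 60% inhibition), 0 means no net growth, and negative values indicate cell death.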 Unmarked numbers belong to inactive results. Calls of active or inactive are those of the source. The calls were made as follows: active = growth percent below 10; inactive = the rest.

Among the test systems are T-47D breast; BT-549 breast; MDA-MB-435 melanoma; SW-620 colon; MCF7 breast; HCT-116 colon; HCC-2998 colon; KM12 colon.
What all share (experiment): NCI-60 one-dose screen, 48 h (100 = growth as untreated, 0 = no growth, -100 = all killed)
Conditions in all cases: 10 µM unless noted

As for `O=c1[nH]nc(-c2ccc(Br)cc2)cc1Cc1ccc(O)cc1`, the growth with T-47D breast is 83.2%; in the assay with BT-549 breast, 95.8%; in the assay on MDA-MB-435 melanoma, 113%; in the assay on SW-620 colon it was 97.3%; with MCF7 breast, 86%; with HCT-116 colon, 100%. For the same compound, in the assay with HCC-2998 colon, the growth is 118%.

Consider `COc1ccc(-c2ncc(-c3ccccc3)[nH]2)cc1OC`, for which the growth with T-47D breast was 102%; with BT-549 breast, 240%; with MDA-MB-435 melanoma, 104%; with SW-620 colon it was 108%; in the assay with MCF7 breast, 83.6%; in the assay with HCT-116 colon, 117%. The growth in the assay with HCC-2998 colon is 120%; with KM12 colon it was 105%.

With `COc1ccc2c(c1)c(CC(=O)NCCOCCOCC(=O)Nc1ccc(OC)c(C(N)=O)c1O)c(C)n2C(=O)c1ccc(Cl)cc1`, the growth in the assay on T-47D breast was 81.3%; in the assay with BT-549 breast, 81.1%; in the assay on MDA-MB-435 melanoma it was 104%; in the assay on SW-620 colon, 99.4%; with MCF7 breast, 94.6%; with HCT-116 colon, 93.9%. For the same compound, in the assay with HCC-2998 colon, the growth is 93.5%.

Turning to `Cc1ccc2nc3c(cc2c1)CSc1nnc(-c2ccc[nH]c2=S)n1N3`, the growth in the assay on T-47D breast is 90.8%; in the assay on BT-549 breast, 97.4%; in the assay on MDA-MB-435 melanoma, 88.2%; with SW-620 colon it was 102%; in the assay on MCF7 breast, 94.4%; in the assay with HCT-116 colon it was 92.5%.

For the compound `CN1CCN(c2cnc(C(=O)Nc3cc(F)cc4cccnc34)cn2)CC1`, the growth in the assay with T-47D breast is 28.5%; in the assay on BT-549 breast, 62.2%; in the assay on MDA-MB-435 melanoma, 74.5%; in the assay with SW-620 colon, 39.6%; in the assay with MCF7 breast, 9.71% (active); with HCT-116 colon it was 9.87% (active). For the same compound, the growth in the assay with HCC-2998 colon is 93%.

With `COc1ccc(C(O)c2cc3c(N)c(C(=O)Nc4ccc(Cl)cc4)sc3nc2C)cc1` (stereo unspecified), the growth in the assay with T-47D breast is 37.4%; in the assay with BT-549 breast, 66.4%; in the assay on MDA-MB-435 melanoma, -52.5% (active); with SW-620 colon, 27.1%; in the assay with MCF7 breast, 16.6%; in the assay on HCT-116 colon, 21.7%. The growth with HCC-2998 colon was 23%.

In the case of `CNC(=O)NCC1OC(n2cnc3c(NC(=O)Nc4ccccc4)ncnc32)C(O[Si](C)(C)C(C)(C)C)C1O[Si](C)(C)C(C)(C)C` (stereo unspecified), the growth with T-47D breast was 13.6%; in the assay on BT-549 breast it was 39.7%; in the assay with MDA-MB-435 melanoma it was 25.9%; in the assay on SW-620 colon, 36.4%; in the assay on MCF7 breast, 0.294% (active); in the assay with HCT-116 colon, 0.332% (active). For the same compound, the growth in the assay with HCC-2998 colon was -1.37% (active); with KM12 colon, -3.66% (active).

For `CCCCCCCCCCCCCCCC(=O)OC[C@@]1(O)C[C@@]23CC[C@@H]4C(C)(C)[C@H](O)CC[C@@]4(C)[C@@H]2CC[C@H]1C3`, the growth with T-47D breast was 98.1%; in the assay on BT-549 breast, 91.5%; with MDA-MB-435 melanoma it was 108%; with SW-620 colon it was 110%; with MCF7 breast it was 97%; in the assay on HCT-116 colon, -67% (active). Besides, the growth with HCC-2998 colon was 107%.

Consider `CC(=O)c1c[nH]c2ccc(-c3ccnc(Nc4ccc(NC(=O)c5cccc(F)c5)c(CN5CCOCC5)c4)n3)cc12`, for which the growth was -5.6% (active) in the assay on T-47D breast; -7.43% (active) in the assay with BT-549 breast; -6.37% (active) in the assay on MDA-MB-435 melanoma; 0.335% (active) in the assay on SW-620 colon; -0.0693% (active) with MCF7 breast; 2.26% (active) with HCT-116 colon. For the same compound, the growth in the assay on HCC-2998 colon was 1.41% (active); in the assay with KM12 colon, -7.43% (active).

Turning to `COc1cc2nc(-c3ccc(C(F)(F)F)cc3)cc(OCCN3CCCC3)c2cc1OC`, the growth was 86.5% in the assay on T-47D breast; 70.4% in the assay with BT-549 breast; 97.2% in the assay on MDA-MB-435 melanoma; 91.2% in the assay with SW-620 colon; 85.1% in the assay on MCF7 breast; 67.3% with HCT-116 colon. Besides, in the assay on HCC-2998 colon, the growth is 82%.

With `Clc1ccc2c(c1)c(-c1ccccc1)nc1nncn12`, the growth was 98.2% in the assay with T-47D breast; 99.8% in the assay on BT-549 breast; 113% in the assay with MDA-MB-435 melanoma; 116% in the assay on SW-620 colon; 99% in the assay on MCF7 breast; 106% in the assay with HCT-116 colon. The growth in the assay on HCC-2998 colon was 113%.

As for `N/C(=N\N=C\c1cc2ccccc2s1)N/N=C/c1cc2ccccc2s1`, the growth in the assay with T-47D breast is 95.5%; in the assay with BT-549 breast, 78.5%; in the assay on MDA-MB-435 melanoma, 106%; in the assay on SW-620 colon, 103%; in the assay with MCF7 breast, 82.7%; in the assay on HCT-116 colon, -69.7% (active). For the same compound, in the assay on HCC-2998 colon, the growth is 103%.

Take `C=C1C(=O)O[C@H]2[C@H]1CC/C(CNC(=O)/C=C/c1ccc(Br)cc1)=C\CC[C@@]1(C)O[C@@H]21`: the growth in the assay with T-47D breast is -41.3% (active); in the assay with BT-549 breast it was -59.7% (active); with MDA-MB-435 melanoma it was -47.8% (active); with SW-620 colon, -78.5% (active); in the assay with MCF7 breast, -66.7% (active); in the assay with HCT-116 colon, -81.4% (active). In addition, the growth in the assay on HCC-2998 colon is -92.6% (active).

Consider `CCN1C(=O)/C(=c2\sc3n(c2=O)NC2C(N=3)N(CC)C(=O)N2CC)c2ccccc21` (stereo unspecified), for which the growth in the assay with T-47D breast is 36.3%; with BT-549 breast, 58.8%; with MDA-MB-435 melanoma, -38.6% (active); in the assay on SW-620 colon, 39.5%; in the assay with MCF7 breast it was 37.2%; in the assay with HCT-116 colon, 12.9%. Also, the growth with HCC-2998 colon was 58.9%.

On to `C=C(C)[C@@H]1CC[C@]2(C(=O)NCCCN(CCC#N)CCC#N)CC[C@]3(C)[C@H](CC[C@@H]4[C@@]5(C)CCC(=O)C(C)(C)[C@@H]5CC[C@]43C)[C@@H]12`, for which the growth is 102% with T-47D breast; 95.5% in the assay on BT-549 breast; 105% in the assay on MDA-MB-435 melanoma; 101% in the assay on SW-620 colon; 92.8% with MCF7 breast; 97.3% in the assay with HCT-116 colon. Moreover, the growth with HCC-2998 colon was 108%.

For the compound `Cc1c2c(cc[n+]1Cc1ccccc1)c1ccc(OCC3CCCCC3)cc1n2CC1CCCCC1`, the growth in the assay on T-47D breast was -74.1% (active); in the assay with BT-549 breast, -91% (active); in the assay with MDA-MB-435 melanoma it was -84.9% (active); with SW-620 colon, -96.6% (active); in the assay with MCF7 breast, -92.3% (active); with HCT-116 colon, -98.3% (active). Further, the growth with HCC-2998 colon is -93.2% (active).

Take `COc1cc(C2CC(c3cccc(Nc4ccncc4)c3)=NN2c2cc(Cl)cc(Cl)c2)cc(OC)c1OC` (stereo unspecified): the growth was 26.7% in the assay on T-47D breast; 104% in the assay on BT-549 breast; -85% (active) with MDA-MB-435 melanoma; -62.6% (active) in the assay on SW-620 colon; -50.7% (active) in the assay on MCF7 breast; 87.3% in the assay on HCT-116 colon. Moreover, in the assay with HCC-2998 colon, the growth was -60.4% (active).
